Source: PubChem
TEAD-YAP block: TEAD-YAP interaction inhibition. HEK-TIYL cells, TEAD-Gal4/YAP UAS-luciferase luminescence. inhibition, % at 9.12 µM. 640,000 tested, 1.4% active; in the data active = inhibition above about 32%
FBW7 act: human FBW7 E3 ligase activation, primary screen | Q969H0 | AlphaScreen FBW7–phospho-cyclin E peptide binding, activator screen | normalized activity (activation), % at 26.1 µM | 650,000 tested, 0.13% active | AID 1259310; in the data active = normalized activity above about 1.9%;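 also: purified mutant Fbw7 with reduced substrate affinity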
MITF primary: inhibitors of human MITF; O75030; AlphaScreen MITF homodimerization, bead proximity signal; inhibition, % at 2.6 µM; 650,000 tested, 0.91% active; AID 1259374; in the data active = inhibition above about 50%
GPR151 ag: activates the human receptor GPR151 | Q8TDV0 | 650,000 tested, 1% active | activation, % at 11.2 µM | PathHunter beta-arrestin GPR151 cells, luminescence | AID 1508602; in the data active = activation above about 4.9%
Target sequence (Q8TDV0 whole entry, looked up): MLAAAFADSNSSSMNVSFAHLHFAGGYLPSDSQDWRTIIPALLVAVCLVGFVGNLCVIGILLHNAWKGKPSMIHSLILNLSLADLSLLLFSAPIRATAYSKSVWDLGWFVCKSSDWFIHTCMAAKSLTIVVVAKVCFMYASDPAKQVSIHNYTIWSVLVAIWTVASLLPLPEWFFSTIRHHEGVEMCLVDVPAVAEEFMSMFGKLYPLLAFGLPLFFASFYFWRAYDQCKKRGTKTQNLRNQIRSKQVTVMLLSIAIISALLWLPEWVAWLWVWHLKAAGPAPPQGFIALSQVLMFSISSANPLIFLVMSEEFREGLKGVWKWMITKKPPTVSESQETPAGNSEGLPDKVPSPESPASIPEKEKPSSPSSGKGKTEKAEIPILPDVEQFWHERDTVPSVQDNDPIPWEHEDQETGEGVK
Of the large screens only hits and unclear results are named; the others gave an inactive call. Hits are enriched below; roughly 3.4% of the tested compounds scored in any of these assays.

Oc1ccc(-c2nc3cc4sc(-c5ccc(O)cc5)nc4cc3s2)cc1	none
Cc1ccc(N2CC(NC(=O)Nc3nccs3)CC2=O)cc1 (configuration not stated)	none
Cc1nc2sc(C(c3ccccc3Cl)N3CCCC3)c(O)n2n1 (configuration not stated)	none
COCc1cc(CN2CCCC2)c(O)c2ncccc12	TEAD-YAP block 81, MITF primary 100
COc1ccc(/C=C2\N=C(c3cc(OC)c(OC)c(OC)c3)OC2=O)c(OC)c1	none
COc1ccc2c(c1)C(C)=CC(C)(C)N2S(=O)(=O)c1ccc(Cl)cc1	TEAD-YAP block 48
CC(=O)Nc1nnc(SCC(=O)N2CCN(c3ccccc3)CC2)s1	none
CNC(=O)c1ccnc(Nc2cc(Nc3ccccc3C(=O)NC)c(C(F)(F)F)cn2)c1	TEAD-YAP block 85
CN(C)c1ccc(/C=C(/NC(=O)c2ccccc2)C(=O)N2CCCCCC2)cc1	none
O=C(CN1CCN(c2ccccc2F)CC1)Nc1cc(C(F)(F)F)ccc1Cl	none
O=[N+]([O-])c1ccc(Oc2ccccc2O)c2c1no[n+]2[O-]	MITF primary 66
Oc1ccc(/C=N/Nc2ncc(Br)cn2)c(O)c1	MITF primary 65
CC(=O)N(/N=C1\Sc2ccccc2C1=O)c1cccc(C)c1	none
COc1cc(C2C(C#N)=C(N)Oc3c2ccc2ccccc32)cc(Cl)c1O (configuration not stated)	TEAD-YAP block 63.6
CCCCNC(=O)/C(=C/c1ccc(OC)cc1)NC(=O)/C=C/c1ccccc1	none
CC(C)c1ccc(C(Nc2ccccn2)c2ccc3cccnc3c2O)cc1 (configuration not stated)	TEAD-YAP block 62.9
CCCCNC1CCN(c2cccc(NC(=O)c3ccccc3OC)c2)CC1	TEAD-YAP block 41.3
Cc1ccc(S(=O)(=O)N2CC(O)CC2C(=O)O)cc1C (configuration not stated)	none
COc1ccc(-n2nnc3c(=O)n(CC(=O)Nc4cccc(C(F)(F)F)c4)cnc32)cc1	none
COC(=O)C1=C(C)NC2=C(C(=O)CC(c3ccccc3)C2)C1c1ccc(O)c([N+](=O)[O-])c1 (configuration not stated)	none
Cc1ccc2nc(-c3ccc(NC(=O)CSc4ncn[nH]4)cc3)sc2c1	TEAD-YAP block 72.7
O=C(Cc1ccccc1)Nc1ncc(Cc2ccccc2)s1	none
O=C(NC1CCCCC1)c1cnc(N2CCN(c3ncccn3)CC2)c2ccccc12	none
CC(C)OC(=O)CCC/C=C\C[C@@H]1[C@@H](/C=C/[C@H](O)C2Cc3ccccc3C2)[C@@H](F)C[C@@H]1O	none (no result: TEAD-YAP block, FBW7 act)
Nc1ccc(N2C(=O)c3ccc(N)cc3C2=O)cc1	TEAD-YAP block 34.4
COc1ccc(CCC(=O)NCCN2Cc3cc(C)ccc3OC(C)C2)cc1OC (configuration not stated)	none
Cc1ccc(NC(=O)CC2c3ccccc3Oc3ccccc32)nc1	TEAD-YAP block 52
CC1(C)CC2CC(C)(CN2C(=O)COC(=O)c2cc3ccccc3oc2=O)C1 (configuration not stated)	none
COC(=O)c1ccc2nc(Nc3nc4ccc(OC)cc4s3)sc2c1	TEAD-YAP block 49
Cc1ccc(NC(=O)/C(C#N)=C/c2ccccc2O)cc1	TEAD-YAP block 49
c1ccc(-n2cnc3c(NCCN4CCOCC4)nc(Nc4cnccn4)nc32)cc1	TEAD-YAP block 48
COc1ccc(O)c(/C=N/n2c(C)csc2=NC(C)C)c1	TEAD-YAP block 41
COc1ccccc1OCCN1CCCCC1	none
O=C(c1ccc(Br)cc1)c1cc([N+](=O)[O-])ccc1N1CCOCC1	TEAD-YAP block 54
c1ccc(-c2ccn[nH]2)c(Nc2ccnc(Nc3ccc(N4CCOCC4)cc3)c2)c1	TEAD-YAP block 38.2
CCOc1ccccc1Nc1nnc(SCc2cc(C(C)=O)ccc2OC)s1	none
COc1ccc(CNc2nc(SCc3cccc([N+](=O)[O-])c3)nc3ccccc23)cc1	none
CN1CCN(Cc2cc(Br)c3cccnc3c2O)CC1	TEAD-YAP block 45, MITF primary 89
Oc1c(CN2CCOCC2)cc(Br)c2cccnc12	TEAD-YAP block 49
COCCCNCCCOc1ccc(Cl)cc1C(C)(C)C	none
Oc1c(C(c2ccc(Cl)cc2)N2CCOCC2)ccc2cccnc12 (configuration not stated)	TEAD-YAP block 78
COc1ccccc1NC(=S)N(C(C)C)C1CCN(C(C)=O)CC1	none
CC1Cc2cc(-c3cc(CC(=O)NCc4cccnc4)no3)ccc2O1 (configuration not stated)	TEAD-YAP block 34
COc1ccc(C(=O)Nc2cc(C)ccc2O)cc1	TEAD-YAP block 44.1
COC(=O)C1=CN(Cc2ccc(Cl)cc2)C=C(C(=O)OC)C1c1ccccc1OC(C)C	FBW7 act 2.1
CCCCN(CCCC)C(=O)Cc1cccs1	TEAD-YAP block 44
CNC(=O)c1ncccc1Nc1cc(Nc2ccc3c(c2)CC(=O)N3)ncc1C(F)(F)F	none
CCc1ccc2nc(SCC(N)=O)c(C#N)cc2c1	TEAD-YAP block 50
Oc1cccc(Nc2nc(N3CCOCC3)c3ccccc3n2)c1	none
O=C(NCc1ccccc1F)c1ccco1	none
COc1ccc(C2C(C(=O)N3CCN(c4ccccn4)CC3)c3ccccc3C(=O)N2C)cc1 (configuration not stated)	none
COc1ccc(Br)cc1CNC(=O)C(C)n1ncn2cccc2c1=O (configuration not stated)	none
Cc1ccc(C)c(N2CCN(c3ncnc4c3c(-c3ccccc3)cn4-c3cccc(Cl)c3)CC2)c1	none
CCOC(=O)c1sc(NC(=O)c2ccc(Cl)cc2Cl)c(C(N)=O)c1C	none
CC(=O)c1c(C)[nH]c(C(=O)OCC(=O)Nc2cccc(S(=O)(=O)N3CCCC3)c2)c1C	TEAD-YAP block 33
CC(C)(C)c1ccc(-c2cn(-c3ccccc3)c3[n+]2CCCS3)cc1	TEAD-YAP block 84.3
NC(=O)c1ccccc1Nc1cc(Oc2ccccc2F)ncc1C(F)(F)F	none
CC(=O)c1cccc(-c2nc(NCCN3CCOCC3)c3ncn(-c4ccsc4)c3n2)c1	TEAD-YAP block 59
COc1ccc(OC)c(CN2CCN(C(=O)c3ccccc3)CC2)c1	none
COc1cccc(-n2cc(-c3cc4ccccc4oc3=O)[nH]c2=S)c1	TEAD-YAP block 95
CCCOc1ccccc1C1CC(=O)NC2=C1C(=O)CCC2 (configuration not stated)	TEAD-YAP block 50.2
O=c1cc(-c2ccccc2O)oc2cc(O)ccc12	none
Cc1ccnc(NC(=O)COc2ccc(Br)cc2Cl)c1	TEAD-YAP block 93
Cc1c(C(=O)O)ccc2c1N[C@@H](c1cccc(Cl)c1)[C@H]1CC=C[C@@H]21	MITF primary 76
COc1ccc(CC(=O)Nc2cc(Nc3ccccc3C(N)=O)c(C(F)(F)F)cn2)cc1	TEAD-YAP block 98.0
CCOC(=O)c1c(NC(=O)c2ccc(Cl)cc2Cl)sc2c1CCN(C(=O)OCC)C2	none
CCCCNC(=O)C(C)n1c2ccccc2c2cn[nH]c(=O)c21 (configuration not stated)	none
COC(=O)c1cc(OC)c(OC)cc1NC(=O)c1cc(C)ccc1C	none
COc1ccc(-c2[nH]ncc2C(=O)N2CCCCC2)cc1	none
C=C(C)CSc1nnc2n(-c3ccccc3C)c(=O)c3c4c(sc3n12)CCC4	none
